According to paper PMC5540273 (PLoS ONE, 2017):

Assays:
Settings in all cases: concentration: 1 μM, replicates: in singlicate; n = 1
AURKC = test system: AURKC
AXL = test system: AXL
BIKE = test system: T1, BIKE
T1 construct: gene BMP2K

BLK = test system: BLK
BMPR1A = test system: BMPR1A
BMPR1B = test system: BMPR1B
BMPR2 = test system: BMPR2
BMX = test system: BMX
BRAF = test system: BRAF
BRK = test system: T2, BRK
T2 construct: gene PTK6
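Also: KINOMEscan kinase panel screen.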

| SMILES | %Inh (AURKC) | %Inh (AXL) | %Inh (BIKE) | %Inh (BLK) | %Inh (BMPR1A) | %Inh (BMPR1B) | %Inh (BMPR2) | %Inh (BMX) | %Inh (BRAF) | %Inh (BRK) |
| --- | --- | --- | --- | --- | --- | --- | --- | --- | --- | --- |
| Cl.O=S(=O)(c1cccc(F)c1)c1ccc(Nc2ncnc3cc(Br)sc23)cc1Cl [GSK306886] | 0% | 0% | 0% | 10% | 0% | 0% | 0% | 15% | 0% | 0% |
| Nc1nc(-c2ccccn2)c(-c2ccnc3ccccc23)s1 [GW548057] | 25% | 8% | 33% | 9% | 0% | 35% | 32% | 9% | 0% | 1% |
| Cl.Cn1ccc(-c2cccc(Nc3ccnc4cc(-c5nccs5)ccc34)c2)n1 [GW525701] | 0% | 0% | 0% | 15% | 0% | 0% | 16% | 0% | 0% | 5% |
| COc1cc2ncnc(Nc3ccc(OCc4ccccc4Br)c(Cl)c3)c2cc1OC.Cl [GI261590] | 42% | 19% | 5% | 49% | 0% | 0% | 15% | 4% | 7% | 66% |
| Clc1cccc(-c2nc(Nc3ccncc3)c3ccccc3n2)c1 [GW873004] | 10% | 0% | 10% | 19% | 21% | 4% | 10% | 43% | 0% | 24% |
| CN1CCC(n2cnc(-c3ccc(F)cc3)c2-c2ccnc(NC3CCNCC3)n2)CC1 [SB-229482] | 0% | 48% | 0% | 10% | 6% | 0% | 1% | 0% | 0% | 0% |
| COc1cc2c(Nc3cccc(NC(=O)c4ccccc4)c3)ncnc2cc1OCCCN1CCOCC1 [GSK223810] | 51% | 42% | 42% | 58% | 9% | 0% | 0% | 33% | 34% | 18% |
| Oc1ccc2ncnc(Nc3ccc(OCc4ccccc4)cc3)c2c1 [GI262866] | 34% | 5% | 20% | 31% | 0% | 0% | 0% | 0% | 0% | 4% |
| Cn1ccc2ncnc(Oc3ccc(NC(=O)Nc4cccnc4)c(Cl)c3)c21 | 0% | 7% | 0% | 8% | 0% | 0% | 7% | 0% | 0% | 0% |
| C[C@H]1CC[C@@H](C(=O)Nc2ccccc2)CN1c1cc(-c2ccc3c(N)n[nH]c3c2)nc(N)n1 [GSK2283293] | 25% | 0% | 23% | 50% | 0% | 0% | 0% | 7% | 0% | 19% |
| COc1ccc(NC(=O)Nc2ccc(C)c(-c3ccc(C(=O)Nc4ccncc4)cc3)c2)cc1 [GSK1398475] | 0% | 0% | 0% | 28% | 0% | 0% | 0% | 14% | 0% | 32% |
| CS(=O)(=O)CCNCc1nc(-c2ccc3ncnc(Nc4ccc(OCc5cccc(F)c5)c(Cl)c4)c3c2)cs1.Cl [GW583340] | 0% | 0% | 0% | 25% | 0% | 0% | 0% | 0% | 0% | 0% |
| CNc1nccc(-c2c(-c3ccc(F)cc3)ncn2C2CCN(C)CC2)n1 [SB-222903] | 0% | 0% | 0% | 36% | 0% | 0% | 11% | 0% | 0% | 0% |
| Cn1cc(-c2ccc3c(c2)CCN3C(=O)Cc2cccc(C(F)(F)F)c2)c2c(N)ncnc21 [GSK2606414] | 29% | 41% | 26% | 36% | 0% | 0% | 0% | 2% | 12% | 3% |
| C[C@@H]1CCN(C(=O)CO)C[C@@H]1N(C)c1ncnc2[nH]ccc12 | 0% | 0% | 19% | 2% | 23% | 0% | 0% | 0% | 0% | 0% |
| COc1ccc(-c2oc3ncnc(N)c3c2-c2ccc(OC)cc2)cc1 [SB-589132] | 0% | 13% | 0% | 66% | 0% | 0% | 30% | 0% | 38% | 15% |
